# Assay results: the antibiotic and cytotoxicity screens of Wong et al. (2023)
# Out of some 39,000 compounds screened, about 3,300 (8.5%) were called active. The full list was thinned out, with actives kept by preference.
# Test system: HepG2
# Assay: cytotoxicity call (relative viability < 0.9)
# Conditions: 10 µM
row,SMILES,cytotoxicity call
1,COc1cccc(C)c1NC(=O)O[C@H]1[C@H](OC(=O)Nc2ccccc2-c2ccccc2)[C@H](OC(=O)Nc2ccccc2-c2ccccc2)[C@@H](OC)O[C@@H]1CO,inactive
2,O=C1O[C@@H](c2ccccc2)[C@@H](c2ccccc2)N2[C@@H](c3ccccc3OCCO)[C@]3(C(=O)Nc4ccc(C#CC5(O)CCCCCC5)cc43)[C@@H](C(=O)N3CCCCCCC3)[C@H]12,inactive
3,C[C@H](CO)N1C[C@H](C)[C@@H](CN(C)C(=O)Nc2ccc(F)cc2)Oc2ccc(NC(=O)Nc3ccc(C(F)(F)F)cc3)cc2CC1=O,active
4,C[C@H](CO)N1C[C@H](C)[C@H](CN(C)Cc2ccc(C(F)(F)F)cc2)Oc2ccc(NC(=O)Nc3ccc(C(F)(F)F)cc3)cc2C1=O,active
5,COCC1=C(C(=O)OC(C)OC(=O)OC(C)C)N2C(=O)C(NC(=O)C(=NOC)c3csc(N)n3)C2SC1 (configuration not stated),inactive
6,Cc1noc(C)c1NC(=O)Nc1ccc2c(c1)C(=O)N([C@@H](C)CO)C[C@@H](C)[C@@H](CN(C)C(=O)Nc1ccc(C(F)(F)F)cc1)OCCCC[C@@H](C)O2,inactive
7,C[C@@H]1CN([C@H](C)CO)C(=O)c2cccc(NC(=O)Nc3ccc(F)cc3)c2O[C@@H]1CN(C)S(=O)(=O)c1cn(C)cn1,inactive
8,Cc1noc(C)c1NC(=O)Nc1ccc2c(c1)C(=O)N([C@H](C)CO)C[C@H](C)[C@H](CN(C)Cc1ccc(-c3ccccc3)cc1)O2,inactive
9,O=C(NO)c1ccc(C(=O)N/N=C/[C@H](O)[C@@H](O)[C@H](O)[C@H](O)CO)cc1,inactive
10,CO[C@@H]1CN(C)C(=O)c2cc(NC(=O)C3CC3)ccc2OC[C@H](C)N(C(=O)Cc2ccccn2)C[C@H]1C,inactive
11,C[C@H](CO)N1C[C@H](C)[C@@H](CN(C)C(=O)Cc2ccncc2)Oc2cc(-c3cncnc3)ccc2S1(=O)=O,inactive
12,O=C(CS)NCCCCCCNC(=O)[C@@H]1C[C@@H]2C(=O)N3CCC[C@H]3C(=O)N2[C@@H]1c1cccc(OCCO)c1,inactive
13,Cc1noc(C)c1S(=O)(=O)Nc1ccc2c(c1)C(=O)N([C@@H](C)CO)C[C@@H](C)[C@@H](CN(C)C)OCCCC[C@H](C)O2,inactive
14,CN(C)CCOc1ccc(CN)cc1,inactive
15,C[C@@H]1CN([C@@H](C)CO)C(=O)Cc2cc(NS(=O)(=O)c3ccccc3)ccc2O[C@@H]1CN(C)Cc1ccc(-c2ccccc2)cc1,active
16,CCOc1ccc(S(=O)(=O)[O-])c2cccnc12.[Na+],inactive
17,C[C@H](CO)N1C[C@H](C)[C@H](CN(C)Cc2ccc(Cl)c(Cl)c2)Oc2c(NC(=O)Nc3ccc4c(c3)OCO4)cccc2C1=O,inactive
18,COc1ccc(NC(=O)Nc2ccc3c(c2)CC(=O)N([C@H](C)CO)C[C@H](C)[C@H](CN(C)C(=O)Nc2ccc(C(F)(F)F)cc2)O3)cc1,inactive
19,COc1ccc(COCC23Oc4ccccc4[C@H]([C@H]2CO[Si](C)(C)C(C)(C)C)n2c(c4ccccc4c(-c4ccccc4)c2=O)N3C)cc1,active
20,C[C@H](CO)N1C[C@H](C)[C@H](CN(C)S(C)(=O)=O)Oc2ccc(NC(=O)CCC(F)(F)F)cc2CC1=O,inactive
21,Cc1noc(C)c1NC(=O)N(C)C[C@@H]1Oc2cc(C#CCN(C)C)ccc2S(=O)(=O)N([C@@H](C)CO)C[C@@H]1C,inactive
22,Nc1no[n+]([O-])c1-c1ccccc1,inactive

row,SMILES,cytotoxicity call
1,Cc1ccc(Oc2ccc(CN)cc2)cc1,active
2,COc1ccc(CN(C)C[C@H]2OCCCC[C@H](C)Oc3ccc(NC(=O)Nc4ccc(F)cc4)cc3C(=O)N([C@@H](C)CO)C[C@H]2C)cc1,active
3,C[C@@H]1CN([C@H](C)CO)C(=O)c2cc(NS(=O)(=O)c3ccccc3)ccc2O[C@@H]1CN(C)Cc1ccc(Oc2ccccc2)cc1,active
4,Cc1ccc(Nc2nnc(-c3ccccc3)c3ccccc23)cc1,active
5,C/C=C/c1ccc([C@@H]2[C@H](CO)N(S(=O)(=O)Cc3ccccc3)C23CN(C(=O)C2CCOCC2)C3)cc1,inactive
6,C[C@H](CO)N1C[C@H](C)[C@H](CN(C)C(=O)C2CCOCC2)Oc2cc(C#Cc3ccncc3)ccc2S1(=O)=O,inactive
7,COCC(=O)N(C)C[C@@H]1Oc2cc(C#C[C@@H](C)O)ccc2S(=O)(=O)N([C@H](C)CO)C[C@@H]1C,inactive
8,C[C@@H]1CN([C@@H](C)CO)C(=O)c2cc(NC(=O)C3CCCCC3)ccc2O[C@@H](C)CCCCO[C@H]1CN(C)C(=O)Nc1cccc2ccccc12,inactive
9,NC[C@H]1OB(O)c2c(OCCO)ccc(Cl)c21,inactive
10,CCCC(=O)Nc1ccc2c(c1)C(=O)N(C)C[C@H](OC)[C@H](C)CN(Cc1ccc(-c3ccccn3)cc1)[C@@H](C)CO2,inactive
11,COCC(=O)Nc1ccc2c(c1)OC[C@@H](C)N(C(=O)Cc1ccccn1)C[C@H](C)[C@@H](OC)CN(C)C2=O,inactive
12,CC(C)NC(=O)Nc1ccc2c(c1)C(=O)N([C@@H](C)CO)C[C@@H](C)[C@@H](CN(C)Cc1ccc(-c3ccccc3)cc1)O2,active
13,Cc1ccc(S(=O)(=O)N2C[C@@H](O)COC[C@H]3O[C@H](CC(=O)N[C@@H]4CCN(Cc5ccccc5)C4)CC[C@@H]32)cc1,inactive
14,COc1ccc(NC(=O)Nc2ccc3c(c2)CC(=O)N([C@@H](C)CO)C[C@H](C)[C@H](CN(C)C(=O)Nc2ccc(C(F)(F)F)cc2)O3)cc1,active
15,C[C@@H]1CN([C@@H](C)CO)C(=O)c2cc(NC(=O)Nc3cccc4ccccc34)ccc2O[C@@H](C)CCCCO[C@H]1CN(C)C(=O)NC1CCCCC1,inactive
16,C[C@H]1CN([C@@H](C)CO)C(=O)c2cccc(NC(=O)Nc3ccc(C(F)(F)F)cc3)c2O[C@H]1CN(C)S(C)(=O)=O,inactive
17,COc1ccccc1CNC(=O)C[C@@H]1C[C@H]2c3cc(NC(=O)c4ccc5c(c4)OCO5)ccc3O[C@H]2[C@H](CO)O1,inactive
18,C[C@@H]1CCCCO[C@H](CN(C)C(=O)Nc2ccc(F)cc2)[C@@H](C)CN([C@H](C)CO)C(=O)c2cc(NS(=O)(=O)c3ccc(Cl)cc3)ccc2O1,inactive
19,O=C(C[C@@H]1CC[C@H]2[C@@H](COC[C@@H](O)CN2Cc2cc(F)ccc2F)O1)N[C@H]1CCN(Cc2ccccc2)C1,inactive
20,C[C@@H]1CCCCO[C@@H](CN(C)Cc2ccc(C(F)(F)F)cc2)[C@@H](C)CN([C@@H](C)CO)C(=O)c2cc(NC(=O)Nc3ccc(F)cc3)ccc2O1,inactive
21,OCCc1ccc(O)c(O[C@H]2O[C@@H](CO)[C@@H](O)[C@@H](O)[C@@H]2O)c1,inactive
22,COc1cccc(-c2ccc3c(c2)O[C@@H](CN(C)C(=O)C2CC2)[C@H](C)CN([C@@H](C)CO)S3(=O)=O)c1,inactive

row,SMILES,cytotoxicity call
1,CC(=N)NCCCC[C@@H](N)C(=O)O,inactive
2,COc1ccc(NC(=O)N(C)C[C@H]2OCCCC[C@H](C)Oc3ccc(NC(=O)Nc4cccc5ccccc45)cc3C(=O)N([C@@H](C)CO)C[C@H]2C)cc1,inactive
3,COCC#Cc1cnc2c(c1)C(=O)N([C@H](C)CO)C[C@H](C)[C@H](CN(C)C(=O)CN1CCOCC1)O2,inactive
4,C[C@@H]1CCCCO[C@@H](CN(C)CC2CCCCC2)[C@H](C)CN([C@H](C)CO)C(=O)c2cc(NC(=O)NC3CCCCC3)ccc2O1,inactive
5,Cc1ccc(S(=O)(=O)N(C)C[C@H]2Oc3ccc(NS(C)(=O)=O)cc3CC(=O)N([C@H](C)CO)C[C@H]2C)cc1,inactive
6,C[C@@H]1CN([C@@H](C)CO)C(=O)c2cc(NC(=O)Nc3ccc4c(c3)OCO4)ccc2O[C@@H](C)CCCCO[C@H]1CN(C)Cc1ccc2c(c1)OCO2,inactive
7,COc1cccc(C(=O)Nc2ccc3c(c2)C(=O)N(C)[C@@H]2CC[C@@H](CC(=O)NCC(F)(F)F)O[C@H]2CO3)c1,inactive
8,COc1ccc(NC(=O)N(C)C[C@@H]2OCCCC[C@H](C)Oc3ccc(NC(=O)Nc4ccc5c(c4)OCO5)cc3C(=O)N([C@@H](C)CO)C[C@H]2C)cc1,inactive
9,C[C@H](CO)N1C[C@H](C)[C@@H](CN(C)C(=O)Nc2cccc3ccccc23)Oc2ccc(NS(=O)(=O)c3ccc(F)cc3)cc2C1=O,inactive
10,COCC(=O)Nc1ccc2c(c1)CC(=O)N2,inactive
11,O=C(NCc1cccc(F)c1)[C@@H]1[C@@H](CO)[C@@H]2Cn3c(cccc3=O)[C@H]1N2C(=O)c1cnccn1,inactive
12,CC(=O)NCCCS(=O)(=O)O,inactive
13,C[C@@H]1CCCCO[C@H](CN(C)Cc2ccncc2)[C@H](C)CN([C@@H](C)CO)C(=O)c2cc(NC(=O)Nc3cccc4ccccc34)ccc2O1,active
14,C[C@@H]1CN([C@@H](C)CO)C(=O)c2cccc(NC(=O)Nc3cccc4ccccc34)c2O[C@H]1CN(C)C(=O)Nc1ccc(C(F)(F)F)cc1,active
15,OCCNC(=S)Nc1ccccc1,inactive
16,CC(C)CC(=O)N[C@H](C(=O)N[C@H](C(=O)N[C@@H](CC(C)C)[C@@H](O)CC(=O)N[C@@H](C)C(=O)N[C@@H](CC(C)C)[C@@H](O)CC(=O)O)C(C)C)C(C)C,inactive
17,C[C@@H]1CN([C@@H](C)CO)S(=O)(=O)c2ccc(C#CCC3CCCC3)cc2O[C@H]1CN(C)C(=O)c1cnccn1,inactive
18,COc1ccc(NC(=O)N(C)C[C@@H]2Oc3ccc(NS(C)(=O)=O)cc3C(=O)N([C@H](C)CO)C[C@H]2C)cc1,inactive
19,C[C@@H]1CN([C@@H](C)CO)C(=O)c2cc(NC(=O)Cn3cnnn3)ccc2O[C@H]1CN(C)Cc1ccc(Oc2ccccc2)cc1,inactive
20,COCC(=O)Nc1ccc2c(c1)OC[C@@H](C)N(C(=O)c1ccccc1F)C[C@@H](C)[C@H](OC)CN(C)C2=O,inactive
21,C[C@@H]1CN([C@@H](C)CO)C(=O)c2cc(NC(=O)Nc3ccc(C(F)(F)F)cc3)ccc2O[C@@H]1CN(C)CC1CCCCC1,active
22,COc1cccc(S(=O)(=O)N(C)C[C@@H]2Oc3cc(C4=CCCC4)ccc3S(=O)(=O)N([C@H](C)CO)C[C@@H]2C)c1,inactive
